Our source for the Potency values is PubChem BioAssay AID504832 (National Center for Advancing Translational Sciences (NCATS), 2011).

Among all 310,000 compounds or so, about 18,000 (5.8%) were called active. Roughly 22% stayed inconclusive and do not appear here. Calls follow the shape of the dose curve; as a rule, active = well fitted inhibition curve with a large enough effect; inconclusive = small, poorly fitted or top-dose-only effect, or another doubt; inactive = no such curve, though single readings can be large or run the other way. What follows is part of a selection rich in actives, with near analogues and random picks from the rest. Where a call stands in place of a potency, no number is given.
Potency is read from the fitted curve at half-maximal effect.

The nature of the test: Primary qHTS for delayed death inhibitors of the malarial parasite plastid, 48 hour incubation. As to conditions: P. falciparum luciferase growth in erythrocytes; series mostly up to 28.7 µM. Summed up: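 Luminescence readout; reporter = integrated firefly luciferase in P. falciparum. RBC culture at 2% hematocrit, 0.1% parasitemia final, 37 C/5% CO2; decreased signal taken as growth inhibition.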
Background: Quantitative high-throughput screening tests each substance at several concentrations.
For the molecule `O=C(Nc1ccc(S(=O)(=O)Nc2ccccn2)cc1)c1ccccc1`, the Potency result was “inactive”.
With `CCc1cc2c(NC(Cc3ccccc3)C(=O)O)ncnc2s1` (stereo unspecified) the entry was “inactive”; with `COc1ccc(CS(=O)/C(Cl)=C(/Cl)C(=O)Nc2ccc(OC)nc2)cc1` (stereo unspecified), 9.28 µM (active).
With `CCC(C)c1ccccc1N1CC(C(=O)N2CCN(S(=O)(=O)c3ccc(F)cc3)CC2)CC1=O` (stereo unspecified), the Potency was 10.4 µM (active).
Consider `CCc1ccc(OCC(=O)N(Cc2ccccc2)C2CCS(=O)(=O)C2)cc1` (stereo unspecified), for which the Potency result was “inactive”.
Take `O=C(NC(Cc1ccccc1)C(=O)O)/C(=C\c1ccccc1)NC(=O)c1ccco1` (stereo unspecified): the Potency entry was “inactive”.
In the case of `CC(C)N(Cc1ccccc1)C(=S)Nc1ccc(OC(F)F)cc1`, the Potency result is “inactive”.
With `COc1cc2c(cc1O)[C@H](Cc1ccc(Oc3cc(C[C@@H]4NCCc5cc(OC)c(O)cc54)ccc3O)cc1)NCC2` the figure was 0.738 µM (active).
Take `Cc1[nH]c2ccc(C(=O)N3CCN(C)CC3)cc2c1C`: the Potency entry was “inactive”.
Regarding `CCc1nc2cccnc2n1-c1ccc(C(=O)O)cc1`, the Potency entry was “inactive”.
Turning to `O=C(CSc1ccc(-c2ccccn2)nn1)Nc1ccccc1`, the Potency entry was “inactive”.
For the molecule `COC(=O)c1cc(OC)ccc1-c1ccc(OC)cc1`, the Potency result was “inactive”.
With `Cc1ccc(NC(=O)C2CC(=O)N(c3ccc4c(c3)OCCO4)C2)cc1S(=O)(=O)N1CCCCCC1` (stereo unspecified) the figure was 11.7 µM (active).
Consider `COc1ccc([C@H]2CC(=O)C=C(c3ccc(C)cc3)C2)cc1`, for which the Potency result is “inactive”.
Then `CCOC(=O)C1CCN(C(=O)CN2C(=O)c3cccnc3Oc3ccc(C)cc32)CC1`, with “inactive”; and `Cc1ccc(/C([O-])=C(/C(=S)NCc2ccco2)[n+]2ccccc2)cc1[N+](=O)[O-]`, with 10.4 µM (active); and `Cc1cc(C)cc(NS(=O)(=O)Cc2ccccc2)c1`, with “inactive”.
In the case of `O=C(OCC(=O)N1CCN(C(=O)c2ccco2)CC1)c1cccc(O)c1`, the Potency result was “inactive”.
On to `O=C(Nc1ccc(Cl)cc1)c1cccc(OC(=S)N2CCOCC2)c1`, for which the Potency result is “inactive”.
With `COc1ccc(C(c2nnnn2Cc2cccs2)N2CCN(c3ccccc3)CC2)cc1OC` (stereo unspecified) the figure was 14.7 µM (active).
On to `CCOc1ccc(-c2nnc3ccc(SC)nn23)cc1`, for which the Potency result was “inactive”.
With `O=S(=O)(Nc1ccccc1Cl)c1cccc2nsnc12`, the Potency result is “inactive”.
With `CSc1nnc2ccc(-c3ccc(C)cc3)nn12` the entry was “inactive”.
Then `COc1ccc(N(CCC(=O)NCCc2ccccc2)S(=O)(=O)c2ccc(C)cc2C)cc1`, with “inactive”.
On to `COc1ccc(NC(=O)[C@H](NC(=O)[C@@H]2Cc3ccccc3CN2)c2ccccc2)cc1`, for which the Potency result was “inactive”.
`COc1ccccc1C(=O)NCCC(=O)N(C)Cc1cccnc1`: the Potency entry was “inactive”.
Then `Cc1ccc(CN(CC(=O)NC2CCCCC2)C(=O)c2csnn2)cc1`, with “inactive”.
Then `Cc1ccc(Oc2nc3ccccc3n3c(C)nnc23)cc1`, with “inactive”.
Turning to `O=c1ccc2cc(S(=O)(=O)NCCCc3ccccc3)ccc2[nH]1`, the Potency entry was “inactive”.
For the molecule `CCc1ccc(-c2cc(C(=O)NN3CCN(C)CC3)c3ccccc3n2)cc1`, the Potency result was “inactive”.
Then `O=C(NC1(C(F)(F)F)NC(=O)N(C2CCCCC2)C1=O)c1ccco1` (stereo unspecified), with “inactive”; and `COc1ccc(C(=O)CCC(=O)Nc2ccc(Cl)cc2)cc1`, with “inactive”.
With `CC(C)[C@H](NC(=O)N1CCn2c1nc1ccccc12)C(=O)NCc1ccc2c(c1)OCO2` the entry was “inactive”; with `Cc1cc(Br)ccc1NC(=O)CN(C)C(=O)CN1C(=O)NC2(CCCC2)C1=O`, “inactive”; with `COC(=O)c1ccc(S(=O)(=O)N2CCc3ccccc3C2)cc1`, “inactive”.
With `COc1ccccc1OCC(=O)OCc1cc(-c2ccco2)on1` the entry was “inactive”.
`Cc1cc(C(C)(C)C)cc(S(=O)(=O)Nc2ccc(C(=O)O)cc2)c1C`: the Potency result is “inactive”.
With `Cc1ccc(C23CC4CC(CC(C(=O)NCC(=O)O)(C4)C2)C3)cc1` the entry was “inactive”.
Then `COc1ccc(N2CCC(N3CCN(C)C(CCO)C3)CC2)cc1` (stereo unspecified), with “inactive”; and `CCC(C)NC(=O)C1c2ccccc2C(=O)N1Cc1ccccc1` (stereo unspecified), with “inactive”.
Then `O=C1N/C(=C/c2cccs2)C(=O)N1Cc1ccc(F)cc1`, with “inactive”; and `COC(=O)C(C)Oc1ccc2c(c1)O/C(=C\c1cccc(Br)c1)C2=O` (stereo unspecified), with 13.1 µM (active); and `O=c1c2cc([N+](=O)[O-])ccc2nc2n1CCC2`, with “inactive”.
With `Cc1nc(NCCN)c(C#N)c2c1COC(C)(C)C2`, the Potency result is “inactive”.
With `COc1ccc(Cc2nc(-c3ccccn3)no2)cc1OC` the entry was “inactive”; with `COc1cc(OC)c(NS(=O)(=O)c2cn(C)cn2)cc1Cl`, “inactive”; with `COc1ccc(Nc2ncnc3sc(-c4ccccc4)cc23)c(OC)c1`, “inactive”.
Take `Cc1nn(CCCC(=O)NCc2ccccc2Cl)c(=O)c2nccn12`: the Potency entry is “inactive”.
For the molecule `COc1ccc(C(=O)Oc2cc(/C=N/NS(=O)(=O)c3ccc(C)cc3)ccc2OC)cc1`, the Potency entry is “inactive”.
As for `CCOC(=O)C1CCN(S(=O)(=O)c2ccc3c(c2)N(C(C)=O)CCO3)CC1`, the Potency result is “inactive”.
In the case of `CC(C)CN(CC(C)C)C(=O)CN1c2cccc3cccc(c23)S1(=O)=O`, the Potency entry was “inactive”.
Then `COc1cccc(OC)c1C(=O)NC(=S)Nc1ccc(N2CCOCC2)c(Cl)c1`, with 14.7 µM (active).
For `COc1cccc(NC(=O)CN(C)C(=O)CSC(=S)N2CCCC2)c1`, the Potency entry was “inactive”.
As to `Cc1cc(Nc2ccc(Br)cc2F)n2ncnc2n1`, the Potency result is “inactive”.
Regarding `CCC1CCCCN1CCCNC(=O)Cn1nc(-c2ccccc2)ccc1=O` (stereo unspecified), the Potency entry is “inactive”.
Then `O=C(Nc1ccc(S(=O)(=O)N2CCCC2)cc1Cl)C1=COCCO1`, with “inactive”.
With `Cc1ccc2c(CN3CCN(S(=O)(=O)c4ccccc4C(F)(F)F)CC3)cc(=O)oc2c1` the figure was 11.7 µM (active).
Then `CCOC(=O)CC1COCCN1C(=O)c1cc(COc2ccc(F)c(F)c2)on1` (stereo unspecified), with “inactive”.
Regarding `COc1cccc(N2CC(C(=O)NCc3n[nH]c(=O)c4ccccc34)CC2=O)c1` (stereo unspecified), the Potency entry is “inactive”.
Then `Cc1ccc(-c2csc(NNC(=O)c3ccccc3)n2)cc1`, with 2.33 µM (active); and `Cc1cc(OCC(=O)Nc2c(C)n(C)n(-c3ccccc3)c2=O)ccc1[N+](=O)[O-]`, with “inactive”.
Then `CC(=O)c1ccc(-n2nnnc2SCC(=O)N2CCN(C(=O)c3ccco3)CC2)cc1`, with “inactive”; and `COC(=O)c1ccc(COC(=O)CNC(=O)c2cccc(OC)c2)o1`, with “inactive”; and `CCCN(C(=O)c1nc2nccc(C)n2n1)c1c(N)n(Cc2ccccc2)c(=O)[nH]c1=O`, with “inactive”.
As for `O=C(Nc1ccc([N+](=O)[O-])cc1)OCCc1ccccn1`, the Potency result is “inactive”.
For `COCCCNC(=O)Cc1ccc(-n2c(C)nc3cccnc32)cc1`, the Potency result is “inactive”.
With `COc1cccc(CNC(=O)CCC2CCCN(C(=O)c3ccc(F)c(Cl)c3)C2)c1` (stereo unspecified) the entry was “inactive”.
Then `O=C(O)CCn1c(Cc2ccccc2)nc2ccccc21`, with “inactive”; and `S=c1[nH]nc(-c2cc(-c3ccsc3)n[nH]2)n1-c1ccccc1`, with “inactive”; and `CCC(=O)OCCNc1nc(-c2ccccc2)nc2ccccc12`, with “inactive”.
For `COc1cccc(N(C(=O)CNC(=O)c2ccco2)C(C(=O)NC2CCCCC2)c2cccnc2)c1` (stereo unspecified), the Potency entry was “inactive”.
With `O=C(Cn1nc([N+](=O)[O-])nc1Br)NC1CCCCC1` the figure was 1.47 µM (active).
Take `CCOC(=O)Cc1csc(NC(=O)CSc2ccc(Br)cc2)n1`: the Potency is 10.4 µM (active).
Turning to `O=C(NCc1ccccc1)C1CCCN(S(=O)(=O)c2cccs2)C1` (stereo unspecified), the Potency entry is “inactive”.
Then `CC(=O)Nc1c2c(nn1-c1ccc(C)cc1C)CS(=O)C2` (stereo unspecified), with “inactive”; and `CN(C(=O)C1CCN(c2ncnc3c2nc2n3CCCCC2)CC1)C1CCCCC1`, with “inactive”.
On to `Cc1nn(-c2ccccc2)c(C)c1NC(=O)COc1ccc(Cl)cc1Cl`, for which the Potency result was “inactive”.
Turning to `O=C(Nc1ccccn1)C1CCN(S(=O)(=O)c2ccc3c(c2)OCCO3)CC1`, the Potency result was “inactive”.
Then `Cn1cc(C(=O)NCc2ccccc2F)cn1`, with “inactive”.
With `O=C(O)c1ccc(Cn2c(=S)[nH]c3cc(Cl)ccc3c2=O)cc1` the entry was “inactive”.
Then `COc1ccccc1CCCNC(=O)C1CCC(=O)N(CCN2CCOCC2)C1` (stereo unspecified), with “inactive”; and `O=[N+]([O-])c1ccc(C=Nc2ccc(Cl)cc2Cl)s1`, with 10.4 µM (active); and `Cc1ccccc1OCC(=O)NNC(=O)c1cc(S(=O)(=O)N(C)C)ccc1N1CCCC1`, with “inactive”.
On to `O=C(CSc1nc2[nH]ncc2c(=O)[nH]1)Nc1ccc(F)cc1`, for which the Potency result is “inactive”.
With `CCCc1c(C(=O)O)cnn1-c1ccc(Cl)cc1` the entry was “inactive”; with `O=C(N/N=C/c1ccc([N+](=O)[O-])o1)c1cccc(S(=O)(=O)N2CCOCC2)c1`, 3.7 µM (active).
With `COCCOC(=O)C1=C(C)NC(=O)NC1c1ccc(Cl)cc1` (stereo unspecified) the entry was “inactive”.
Take `O=C(O)c1ccc(NC(=O)c2cn(-c3ccccc3)nc2-c2ccc(Cl)cc2)cc1`: the Potency entry was “inactive”.
Then `COc1ccc(OC)c(C(=O)c2ccc(Cl)cc2)c1`, with “inactive”.
In the case of `CCCCCOc1ccc(/C=C/C(=O)NCCc2nc3ccccc3[nH]2)cc1OC`, the Potency was 10.4 µM (active).
With `Cc1cc2cc(CNC(=O)c3ccc(S(=O)(=O)N4CCOCC4)cc3)ccc2[nH]1`, the Potency was 13.1 µM (active).
Then `COc1ccc(C(=O)NC2CC2)cc1OC1CCN(Cc2cnn(C)c2)CC1`, with “inactive”; and `Cc1c(C(=O)NNC(=O)c2ccncc2)oc2ccccc12`, with “inactive”; and `Cn1c(CCC(=O)Nc2ccccc2F)nnc1SCC(=O)Nc1ccccc1Cl`, with “inactive”.
With `O=C1CC(c2ccccc2)C(=O)N1c1cccc(O)c1` (stereo unspecified) the entry was “inactive”; with `CC(NCC(=O)Nc1ccccc1C(=O)NC1CC1)c1ccccc1Cl` (stereo unspecified), 9.28 µM (active).
With `Cc1ccc(S(=O)(=O)N2CCC(N3CCCCCC3)CC2)cc1` the entry was “inactive”.
As for `O=C(NCc1ccc2c(c1)OCO2)c1cc(F)c(F)cc1Cl`, the Potency result was “inactive”.
Then `O=C(c1ccco1)N1CCN(C(=O)c2cc(-c3ccccc3F)no2)CC1`, with “inactive”.
For the molecule `COc1ccccc1C(=O)NC(=O)COC(=O)c1ccco1`, the Potency result was “inactive”.
Then `O=S(=O)(NC1CCCCC1N1CCC(O)CC1)c1ccc(Cl)cc1` (stereo unspecified), with “inactive”.
